Screens from PubChem BioAssay.
MCF10A rereplic: DNA re-replication induction in MCF 10a cells; Potency, µM (top dose mostly 46.1 µM), for inactives: top-dose activity, positive = re-replication, most hits filed as activators; AID 624296; MCF 10A DNA re-replication, Hoechst nuclear intensity, 48 h; actives 2.9% (n = 350,000); further: % of control where 0% means no effect; nearly all actives have a fitted effect of over 50% in size
HT1080 IDH1KD tx: toxicity to HT-1080 IDH1 knockdown cells (counter line) | actives 2% (n = 360,000) | AID 686971 | Potency, µM (top dose mostly 46.1 µM), for inactives: at the highest dose activity, negative = toxicity, actives largely listed as cytotoxic | HT-1080 IDH1 knockdown viability, ATP luminescence, 48 h;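 further: 0% = DMSO wells and -100% = cell-free medium wells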
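Luminescent ATP read-out (CellTiter-Glo, 10 min at room temperature) after 48 h compound exposure at 37 °C gave viability of IDH1-knockdown HT-1080 cells. Activity was normalised to DMSO and cell-free wells, then fitted as concentration-response curves.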
KB-3-1 cytotox: kills parental KB-3-1 adenocarcinoma cells | AID 1347075 | actives 1.4% (n = 400,000) | Potency, µM (series often up to 46.1 µM), actives largely listed as cytotoxic | KB-3-1 viability, CellTiter-Glo ATP luminescence, 72 h; further: on the % scale 0 is the no-effect control and ±100 the full control effect; nearly all actives have a fitted effect of over 60% in size
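Screening of KB-3-1 cells (DMEM, 10% FBS, phenol-red free) ran from lowest to highest compound concentration; after 72 h at 37 °C viability was read luminescently and curves fitted.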
KB-V1 cytotox: KB-V1 MDR subline cytotoxicity. KB-V1 MDR cells viability, CellTiter-Glo, 72 h. Potency, µM (series often up to 46.1 µM), usual class: cytotoxic. actives 3.4% (n = 400,000). AID 1347076; further: on the % scale 0 is the no-effect control and ±100 the full control effect; nearly all actives have a fitted effect of over 60% in size
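Potencies derive from concentration-effect curves fitted to normalized luminescence (CellTiter-Glo) of KB-V1 cells treated for 72 h at 37 degrees C in phenol-red-free DMEM containing 10% FBS.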
HT1080NT lethal: kills 2HG-producing HT-1080-NT fibrosarcoma cells; HT-1080-NT fibrosarcoma viability, CellTiter-Glo ATP luminescence, 48 h; Potency, µM (highest dose often 46.1 µM), for the others: at the highest dose activity, negative = less viability, most hits filed as cytotoxic; actives 1.6% (n = 360,000); AID 686970;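 further: NT is the 2HG producing partner of a matched IDH1 knockdown line; 0% = DMSO-treated cells and -100% = media-only wells without cells; nearly all actives have a fitted effect of over 55% in size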
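Toxicity toward the 2HG-producing NT line was scored as %Activity, normalised to DMSO and no-cell wells, from CellTiter-Glo luminescence after 48 hours' treatment.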
SW480 rereplic: DNA re-replication induction in SW480 cells | SW480 DNA re-replication, Hoechst DNA content imaging, 48 h | Potency, µM (titrated, usually from 46.1 µM), without a hit: at the top dose re-replication activation, hits mostly activators | actives 1.8% (n = 340,000) | AID 624297; further: % of control where 0% means no effect; nearly all actives have a fitted effect of over 55% in size
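Per well, 250 cells were exposed to pinned compound for 48 hr. Nuclear DNA was visualised with Hoechst (40 min, 37 C) and total object intensity recorded by fluorescence scanning.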
* = called active by the depositor; i = inactive; ? = inconclusive; nt = no result shown; ! = not confirmed by another sample. A selection: hits, their analogues and other compounds. The true share with any hit is near 8%. The call rests on the fitted dose curve; in most records, active means well fitted curve in the direction sought with a large enough effect; inconclusive means small, poorly fitted or top-dose-only effect, or another doubt; inactive means no such curve, though single readings can be large; an effect the other way counts as inactive or inconclusive. Potency means the concentration at half of the fitted maximal effect.

SMILES	MCF10A rereplic	HT1080 IDH1KD tx	KB-3-1 cytotox	KB-V1 cytotox	HT1080NT lethal	SW480 rereplic
CCCCCCC(C)NC(=S)Nc1cc(S(=O)(=O)N(C)C)ccc1C (centres undefined)	18µM*	?	?	?	-11%	?
COc1cc(/C=C2\CCC/C(=C\c3ccc(O)c(OC)c3)C2=O)ccc1O	4.1µM*	5.8µM*	?	?	18µM*	?
COc1cc(/C=C2\CCc3ccccc3C2=O)cc(OC)c1OC	?	?	?	?	-13%	?
N#CCOc1ccccc1/C=C/c1nc2ccccc2c(=O)[nH]1	25%	-3%	i	i	-13%	13µM*
COc1ccccc1-n1cnc2c(c1=O)c1nc3ccccc3nc1n2-c1ccc(C)cc1	-4%	17%	i	?	11%	-44%
Cc1ccc(OCCn2cc(/C(N)=N/O)c3ccccc32)cc1C	9%	-23%	i	i	-17%	5%
Cc1ccccc1Cn1c(=O)n(CCc2ccccc2)c(=O)c2sc3ccccc3c21	nt	nt	i	i	nt	nt
CCOC(=O)c1ccccc1NC(=O)CN1CCCN(Cc2cccc(Cl)c2)S1(=O)=O	nt	nt	i	i	nt	nt
N#CCC(=O)N/N=C/c1c2ccccc2cc2ccccc12	18µM*	-14%	i	i	-11%	?
O=C(c1cc2ccccc2oc1=O)N1CCN(c2ccc(Cl)cc2)CC1	nt	nt	i	i	nt	nt
Cc1cccc(-c2nc3nc(C)cc(NC(C)c4ccccc4)n3n2)c1 (centres undefined)	nt	nt	i	?	nt	nt
O=C1CCCC2=C1C(c1ccccc1Cl)N=C(Nc1nc3ccccc3o1)N2 (centres undefined)	nt	nt	i	i	nt	nt
COc1ccc(S(=O)(=O)Nc2cccc(Cl)c2)cc1OC	0%	-1%	i	i	3%	-7%
CC[C@@H](C)[C@H](NC(=O)OCc1ccccc1)c1nnc([C@@H](NC(=O)OCc2ccccc2)[C@@H](C)CC)o1	-20%	-5%	i	i	-3%	2%
Cc1ccc(C)c(NC(=O)CSc2nnc(CNC(=O)c3ccccc3)n2-c2ccccc2)c1	nt	nt	i	i	nt	nt
N#C/C(=C/c1cn(-c2ccccc2)nc1-c1cccc(OCc2ccc(F)cc2)c1)C(=O)NCCCn1ccnc1	10µM*	?	?	16µM*	16µM*	?
COc1ccc(C2c3ccc(O)cc3Oc3ncn(CCN4CCOCC4)c(=N)c32)cc1 (centres undefined)	1%	-4%	i	i	-11%	15%
O=C1C=C(c2ccc3c(c2)OCO3)C[C@@H](c2ccc3c(c2)OCO3)C1	3%	0%	i	i	0%	-9%
Cc1cccc(C(=O)NC2=NCCS2)c1	?	4%	i	i	0%	6.5µM*
Cc1ccc2nc(-c3ccc(NC(=O)CCS(=O)(=O)c4ccccc4)cc3)sc2c1	24%	-3%	i	i	-21%	?
CC(OC(=O)c1ccccc1C(=O)N(C)c1ccccc1)C(=O)Nc1ccc(C(N)=O)cc1 (centres undefined)	8%	5%	i	i	3%	1%
Cc1ccc(C)c(Nc2nc(NCc3ccco3)nc3nccnc23)c1	nt	nt	i	i	nt	nt
CC1CCCCN1C(=O)COC(=O)c1cc([N+](=O)[O-])ccc1N (centres undefined)	6%	-2%	i	16µM*	7%	4%
CCOc1ccc(S(=O)(=O)Nc2cccc(OC)c2)cc1	?	10µM*	i	?	?	?
Cc1cccc(OCC(=O)Nc2ccc(Cl)c(-c3nc4ncccc4o3)c2)c1C	nt	nt	i	i	nt	nt
SMILES	MCF10A rereplic	HT1080 IDH1KD tx	KB-3-1 cytotox	KB-V1 cytotox	HT1080NT lethal	SW480 rereplic
CCOc1ccc2nc(N(CCCN(C)C)C(=O)c3ccc4c(c3)CCCC4)sc2c1	?	?	21µM*	i	18µM*	?
COCCCNC(=O)/C(C#N)=C/c1c(N2CCN(c3ccccc3)CC2)nc2ccccn2c1=O	21µM*	2%	i	?	5%	9.2µM*
O=C(CN(c1ccc(Br)cc1)S(=O)(=O)c1ccc(Cl)c([N+](=O)[O-])c1)NCCc1ccccc1	?	3%	i	i	14%	-7%
O=C(NCc1ccccc1)c1cccc2c1C(=O)c1ccc(/C=C/c3ccccc3)cc1S2(=O)=O	18µM*	-21%	i	i	?	23µM*
CCn1ccc2cc(S(=O)(=O)N3CCCN(C(=O)NCCOC)CC3)ccc21	nt	nt	i	i	nt	nt
c1ccc2c(Nc3nnc(-c4ccncc4)s3)cccc2c1	-5%	-7%	i	15µM*	4%	-1%
Cc1ccc(NC(=O)CCSc2nnc(-c3ccco3)o2)cc1	6%	4%	?	23µM*	3%	-3%
CCOC(=O)C1(CCOc2ccccc2)CCN(Cc2ccc3c(c2)OCCO3)CC1	?	?	i	i	18µM*	?
O=S(=O)(c1ccccc1)c1nnn2c1nc(Nc1ccccc1)c1cc(Cl)ccc12	nt	nt	i	i	nt	nt
O=C(Nc1ccc(Cl)cc1)Nc1nnc(-c2ccncc2)s1	?	11%	?	2.6µM*!	8%	-3%
COc1ccc(N2CCN(C(c3ccc(C)cc3)c3nnnn3C(C)(C)C)CC2)cc1 (centres undefined)	nt	nt	i	i	nt	nt
CCC[C@@H]1C[C@@H](C(=O)N[C@@H]([C@H]2O[C@H](SC)[C@H](O)[C@@H](O)[C@H]2O)[C@@H](C)O)N(C)C1	-3%	nt	nt	nt	nt	10%
COc1ccc(C(O)c2nccc3cc(OC)c(OC)cc23)cc1OC (centres undefined)	4%	-14%	?	8.2µM*	-13%	-3%
NC(=O)c1c(NC(=O)c2c(F)cccc2F)sc2c1CCN(Cc1ccccc1)C2	26µM*	-5%	?	i	-2%	13%
CC(C)(C)c1cc(Cl)c(O)c(NC(=S)NC(=O)c2cccnc2)c1	15µM*	?	i	?	-23%	-16%
Cn1cncc1C#Cc1c(-c2ccc(S(C)(=O)=O)cc2)sc2ccccc12	?	1%	i	i	-1%	0.73µM*
COc1ccc(-c2nnn3c2nc(NCc2ccccc2)c2ccccc23)cc1	1.6µM*	0%	i	i	6%	?
Cn1ccc2cc(-c3ccc4ncnc(NCc5cccs5)c4c3)ccc21	12µM*	nt	18µM*	?	nt	?
Cc1cccc(C)c1NC(=O)c1c(O)c2ccccc2[nH]c1=O	4%	-14%	18µM*	?	-26%	-6%
